FAS-TE inh: FAS thioesterase domain inhibitors, primary screen, biochemical, fluorescence intensity, uHTS; Fatty acid synthase (Homo sapiens), P49327; recombinant FAS-TE, OMFH fluorogenic substrate, fluorescence endpoint; actives 0.67% (n = 360,000); AID 602261, 2012; inhibition, % at 15 µM;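 active = compounds whose normalised, plate-corrected inhibition of enzyme fluorescence in the single-dose primary screen is 50% or more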;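 note: 0% = DMSO with enzyme and 100% = substrate without enzyme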
Target sequence (P49327 whole entry, looked up, the tested form may be a part): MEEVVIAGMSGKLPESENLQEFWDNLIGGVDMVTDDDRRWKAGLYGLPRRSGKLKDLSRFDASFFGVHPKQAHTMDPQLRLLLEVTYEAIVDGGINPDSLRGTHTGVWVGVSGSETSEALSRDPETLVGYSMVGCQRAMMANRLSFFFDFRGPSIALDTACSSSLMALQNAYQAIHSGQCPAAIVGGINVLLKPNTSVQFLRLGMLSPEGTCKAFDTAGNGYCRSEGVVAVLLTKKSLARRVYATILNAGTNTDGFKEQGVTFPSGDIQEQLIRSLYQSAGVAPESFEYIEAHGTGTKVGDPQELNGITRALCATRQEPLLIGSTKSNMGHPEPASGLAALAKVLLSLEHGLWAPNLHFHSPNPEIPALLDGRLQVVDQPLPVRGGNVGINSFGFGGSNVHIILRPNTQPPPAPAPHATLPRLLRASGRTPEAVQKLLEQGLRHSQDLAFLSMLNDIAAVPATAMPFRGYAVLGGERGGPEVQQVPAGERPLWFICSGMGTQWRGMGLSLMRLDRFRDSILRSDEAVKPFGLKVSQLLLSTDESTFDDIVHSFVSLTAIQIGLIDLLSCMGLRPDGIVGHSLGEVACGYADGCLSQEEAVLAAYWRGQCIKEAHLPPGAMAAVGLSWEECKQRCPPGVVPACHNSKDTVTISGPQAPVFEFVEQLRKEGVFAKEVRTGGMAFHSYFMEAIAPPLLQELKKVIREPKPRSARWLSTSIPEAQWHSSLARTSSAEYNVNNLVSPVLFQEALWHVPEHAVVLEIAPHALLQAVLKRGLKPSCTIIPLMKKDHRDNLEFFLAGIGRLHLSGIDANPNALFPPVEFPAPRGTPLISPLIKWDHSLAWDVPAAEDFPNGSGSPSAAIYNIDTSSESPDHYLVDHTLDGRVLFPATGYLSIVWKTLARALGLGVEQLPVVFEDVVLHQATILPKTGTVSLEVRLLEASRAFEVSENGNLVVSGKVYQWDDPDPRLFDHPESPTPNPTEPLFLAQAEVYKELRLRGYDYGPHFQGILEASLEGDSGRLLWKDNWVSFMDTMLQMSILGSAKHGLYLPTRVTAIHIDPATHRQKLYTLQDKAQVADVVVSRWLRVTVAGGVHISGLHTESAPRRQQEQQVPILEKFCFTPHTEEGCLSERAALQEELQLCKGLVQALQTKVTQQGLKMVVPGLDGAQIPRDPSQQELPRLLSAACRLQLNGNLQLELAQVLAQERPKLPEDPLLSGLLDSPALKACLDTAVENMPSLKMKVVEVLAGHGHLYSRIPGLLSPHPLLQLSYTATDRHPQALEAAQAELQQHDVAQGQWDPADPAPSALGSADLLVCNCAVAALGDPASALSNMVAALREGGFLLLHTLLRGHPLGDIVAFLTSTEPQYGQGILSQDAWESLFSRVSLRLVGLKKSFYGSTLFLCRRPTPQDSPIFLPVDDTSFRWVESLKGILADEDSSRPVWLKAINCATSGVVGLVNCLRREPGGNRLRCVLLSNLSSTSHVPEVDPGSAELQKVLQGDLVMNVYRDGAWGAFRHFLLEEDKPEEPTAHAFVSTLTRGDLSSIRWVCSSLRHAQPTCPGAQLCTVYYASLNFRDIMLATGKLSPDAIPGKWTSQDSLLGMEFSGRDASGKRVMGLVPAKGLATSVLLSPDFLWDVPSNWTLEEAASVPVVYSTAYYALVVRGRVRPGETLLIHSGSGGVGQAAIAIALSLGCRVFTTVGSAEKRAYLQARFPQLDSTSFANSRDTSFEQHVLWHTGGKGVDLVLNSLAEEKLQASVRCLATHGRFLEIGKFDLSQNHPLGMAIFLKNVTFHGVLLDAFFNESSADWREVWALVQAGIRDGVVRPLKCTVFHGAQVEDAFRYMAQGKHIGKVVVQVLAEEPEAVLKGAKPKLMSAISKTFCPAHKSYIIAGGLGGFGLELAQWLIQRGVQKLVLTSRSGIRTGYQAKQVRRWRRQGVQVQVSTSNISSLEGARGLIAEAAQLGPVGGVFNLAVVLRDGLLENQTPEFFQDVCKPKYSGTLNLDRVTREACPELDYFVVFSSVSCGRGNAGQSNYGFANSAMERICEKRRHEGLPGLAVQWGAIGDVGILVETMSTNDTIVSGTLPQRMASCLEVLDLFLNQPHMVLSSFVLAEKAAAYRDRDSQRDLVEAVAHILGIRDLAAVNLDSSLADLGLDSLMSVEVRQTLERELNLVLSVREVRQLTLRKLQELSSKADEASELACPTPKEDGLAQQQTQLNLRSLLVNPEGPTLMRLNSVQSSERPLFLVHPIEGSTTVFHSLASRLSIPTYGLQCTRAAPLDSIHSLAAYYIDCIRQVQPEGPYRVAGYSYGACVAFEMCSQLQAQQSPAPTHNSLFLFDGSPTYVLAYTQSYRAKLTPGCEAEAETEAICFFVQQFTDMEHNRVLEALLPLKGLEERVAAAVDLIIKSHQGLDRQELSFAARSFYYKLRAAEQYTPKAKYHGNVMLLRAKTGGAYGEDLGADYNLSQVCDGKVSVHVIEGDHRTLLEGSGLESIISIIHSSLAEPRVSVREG
NR3A LBD binder: binders of NR3A ligand-binding domain, primary screen, biophysical, differential scanning fluorimetry, uHTS; Tm shift relative to glycine control, % at 25 µM; NR3A LBD differential scanning fluorimetry, Tm shift; 0% = protein alone, 100% = glycine-bound protein; actives 2.5% (n = 340,000); AID 1259313, 2017; Glutamate receptor ionotropic, NMDA 3A (GRIN3A) ligand-binding domain;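 active = melting temperature shift of at least 10% of the positive control shift, at one fixed dose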
rCAG RNA binder: binders of r(CAG) RNA repeats, primary screen, biochemical, fluorescence | AID 651821, 2012 | actives 1.3% (n = 370,000) | inhibition, % at 3 µM | r(CAG) RNA repeat, TO-PRO-1 dye displacement fluorescence;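 active = inhibition above the plate cutoff, the mean of all test compounds on that plate plus 3 SD, cut at about 35% in these data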;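 note: 0% = DMSO alone and 100% = 100 µM mitoxantrone as full dye displacement; higher means more dye released from RNA so lower well fluorescence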
NadD block: inhibitors of S. aureus NadD, primary screen, biochemical, colorimetric, uHTS | Nicotinate-nucleotide adenylyltransferase NadD (Staphylococcus aureus N315) | actives 0.78% (n = 360,000) | purified NadD enzyme, colorimetric absorbance read-out | inhibition, % at 20 µM; in the data active = inhibition above about 26%
* hit, by the source's call; . = not tested or not shown. Hits are enriched below; roughly 4.3% of the tested compounds scored in any of these assays.

SMILES	FAS-TE inh	NR3A LBD binder	rCAG RNA binder	NadD block
COc1ccc(CCNC(=O)c2cc(-c3ccccc3O)n[nH]2)cc1OC	-5	-6	0	0
O=C(Nc1ccc2[nH]c(=S)sc2c1)Nc1ccccc1F	2	29*	20	21
Cc1ccc(-c2c(C(=O)N/N=C/c3cccc(Cl)c3)nnn2-c2nonc2N)cc1	8	15*	4	21
C[C@@H]1CN([C@@H](C)CO)C(=O)c2ccccc2-c2ccccc2CO[C@@H]1CN(C)Cc1ccc(Cl)c(Cl)c1	.	.	7	.
C(=Cc1c[nH]c2ccccc12)c1ccc2ccccc2n1	18	22*	16	11
Cc1ccc[n+](C2C(c3ccc([N+](=O)[O-])cc3)C(C#N)=C([S-])NC2(O)C2CC2)c1 (centres undefined)	-1	-14	18	7
COc1cc(OC)c(NC(=S)Nc2cc(Cl)cc(Cl)c2)cc1Cl	43	27*	12	-4
CCCCCCCCCCCCCCCC[n+]1ccc(/C=N/O)cc1	-156	25*	15	20
Cc1cc(C)nc(SCc2nnc(SCC(=O)Nc3ccc(C)c(C)c3)n2Cc2ccco2)n1	7	1	-4	11
C[C@@H]1O[C@@H](Oc2c(-c3ccc(O)c(O)c3)oc3cc(O)cc(O)c3c2=O)[C@H](O)[C@H](O)[C@H]1O	-2	-2	4	16
CC(C)c1[nH]nc2c1C(c1ccccc1)N(c1ccccc1)C2=O (centres undefined)	.	.	2	.
CC(=O)C1=C(C)N(Cc2ccc(F)cc2)C(=S)NC1c1cccc(Cl)c1 (centres undefined)	.	.	3	.
C[C@]12C(=O)N(c3ccc(Br)cc3)C(=O)N1[C@@H]1c3ccccc3OC[C@@H]1[C@H]2c1ccccc1	47	-1	4	11
CCC1(C)Cc2c(sc(NC(=S)NC(=O)c3ccccc3)c2C#N)CO1 (centres undefined)	10	22*	3	12
CCOC(=O)[C@]12CCCCC/C=C\1N(CCc1ccc(Cl)cc1)C(=O)[C@H]2CC(=O)NCc1ccccc1	.	.	5	.
COc1cccc(Nc2ncnc3c2cnn3-c2cccc(C)c2)c1	26	13*	9	0
O=C(O)c1ccccc1NS(=O)(=O)c1cccc(C(F)(F)F)c1	-7	-19	15	2
Cc1ccc(NC(=O)CN2CCN(c3nc(-c4ccccc4)cs3)CC2)cc1C	.	.	8	.
COc1ccc(/C=N/NC(=O)c2ccc(O)cc2)cc1CN1CCCc2ccccc21	2	27*	21	19
O=C(N/N=C/c1ccc(COc2ccc(Br)cc2)o1)c1ccc2c(c1)OCO2	17	4	4	10
O=C(Nc1cccnc1)Nc1cccc(F)c1	-4	0	0	1
C[C@@H]1CN([C@H](C)CO)C(=O)CCCn2cc(nn2)CO[C@H]1CN(C)S(=O)(=O)c1cn(C)cn1	.	.	2	.
O=C(Nc1ccc(NC(=O)c2cccs2)cc1)c1ccc(Br)o1	-1	24*	2	2
Cn1c(=O)c(C(=O)c2ccccc2)nc2ccccc21	1	3	-3	-3
Cc1ccc(NC(=O)CSc2nnc(-c3ccco3)c(-c3ccco3)n2)cc1	1	-13	41*	16
SMILES	FAS-TE inh	NR3A LBD binder	rCAG RNA binder	NadD block
CN(C)c1ccc(NC(=O)/C=C/c2ccccc2Cl)cc1	-6	31*	5	4
Cc1ccc(S(=O)(=O)N2[C@@H](c3ccccc3)C(C(=O)O)=CC[C@H]2c2cccc(C)c2)cc1	0	1	14	3
COc1ccc(CCN2C(=O)CN(Cc3ccccc3)CC2=O)cc1OC	-7	2	-2	-10
COC(=O)c1cccc(NC(=O)/C=C/c2ccc3c(c2)OCO3)c1	12	16*	0	-16
COC(=O)c1cc2c(c3c4cc(C)ccc4n(S(=O)(=O)c4ccc(OC)cc4)c13)C(=O)N(Cc1ccc(C(F)(F)F)cc1)C2	.	.	12	.
COc1ccc(C(=O)NC(NC(=S)Nc2ccc(S(N)(=O)=O)cc2)C(Cl)(Cl)Cl)cc1 (centres undefined)	12	13*	34	-1
CCOc1ccc(N2C(=O)Nc3ccc(Br)cc3C2(O)C(=O)NC(C)C)cc1 (centres undefined)	-3	12*	2	-3
COc1cc(OC)c(C2=NOC(C(=O)N3CCN(C(=O)c4ccco4)CC3)C2)cc1Cl (centres undefined)	30	-1	-7	-3
NNc1nc(NCc2ccccc2)nc(N2CCOCC2)n1	-1	14*	1	4
CCCCS(=O)(=O)Nc1ccc2cn[nH]c2c1	-7	1	1	-6
O=c1[nH]c(-c2ccccc2)cs1	-6	11*	-1	-3
CCOC(=O)c1c(NC2OC(=O)c3c2ccc(OC)c3OC)sc(C(=O)OC(C)(C)C)c1C (centres undefined)	14	18*	-4	-10
Cc1ccc(NS(=O)(=O)c2cc(NC(=O)c3cc4c(s3)CCCC4)ccc2C)c(C)c1	23	25*	4	16
Cc1[nH]nc(-c2ccc(OCc3cnn(-c4ccccc4)c3)cc2O)c1Oc1ccc(F)cc1	-10	20*	14	7
CC(=O)Nc1cccc(NC(=O)c2ccc([N+](=O)[O-])cc2Cl)c1	-3	-11	0	-3
CN1C(=O)c2cc(NC(=O)Nc3ccccc3)ccc2OC[C@H]2O[C@@H](CC(=O)Nc3cc(F)ccc3F)CC[C@@H]21	.	.	8	.
Cc1ccc(NC(=O)/C=C/c2cccc(C(F)(F)F)c2)cc1	2	25*	-3	-10
Cc1ccc(O)c(-c2cc(-c3cccc(F)c3)n[nH]2)c1	17	12*	19	-3
COc1ccccc1C(=O)N1CCN(C(=O)[C@@H](Cc2ccccc2)NC(=O)[C@H]2O[C@@H](n3cnc(C(N)=O)n3)[C@H](O)[C@@H]2O)CC1	.	.	-1	.
Cc1c(C(=O)Nc2ccccc2)sc2nc(-c3ccccc3)cn12	19	26*	9	6
COc1ccc(OC)c(NC(=O)CNC(=O)Cn2cnc3sc(C)cc3c2=O)c1	-2	0	-2	1
Cc1ccc(N(CC(=O)Nc2cc(C)cc(C)c2)S(=O)(=O)c2c(C)noc2C)cc1	24	0	2	-7
Cc1c(C(=O)OCC(=O)N(CC(C)C)c2c(N)n(Cc3ccccc3)c(=O)[nH]c2=O)oc2ccccc12	14	3	9	10
S=C(NCCN(C1CCCCC1)C1CCCC1)Nc1cccc(Cl)c1	3	-2	9	0
Cc1ccccc1COC(=O)c1cc([N+](=O)[O-])ccc1N1CCOCC1	36	2	-2	-13
SMILES	FAS-TE inh	NR3A LBD binder	rCAG RNA binder	NadD block
COc1cccc(NC(=O)CSc2ncnc3c2oc2ccccc23)c1	17	-11	2	-1
NC(=O)c1cc2c(s1)-c1cc(Cl)ccc1SC2	2	47*	7	-2
COc1ccc(-c2cc(-c3n[nH]c(=S)n3-c3cccc4ccccc34)[nH]n2)cc1	0	-18	29	26
O=C(NCc1ccccc1)[C@@H]1CCCN1C(=O)[C@H]1CCCN1C(=O)c1ccc(Cl)cc1	.	.	0	.
Cc1nc2cc(NC(=O)Nc3ccc(Br)cc3)ccc2o1	0	34*	12	1
C#CCOCCOCCOCCNc1nc(N2CCN(C(=O)C(Cc3cc4ccccc4[nH]3)n3cc(C(N)C(C)CC)nn3)CC2)nc(N2CCN(C(=O)C(Cc3cc4ccccc4[nH]3)n3cc(C(N)C(C)CC)nn3)CC2)n1 (centres undefined)	-4	-6	.	42*
COc1ccc(OC)c(NS(=O)(=O)c2ccc(NC(=O)c3ccc(NS(C)(=O)=O)cc3)cc2)c1	-2	21*	25	-1
O=C(COc1ccc(/C=N/NC(=O)c2ccncc2)cc1)Nc1ccccc1	-2	11*	-2	-3

Assay outcomes deposited in PubChem by several laboratories.
